# Test results from PubChem BioAssay (NCI).
# The panel holds about 83,000 compounds, 20% with a hit somewhere; the sample as a whole holds those more often.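 Each cell line was grown in a 96-well plate and treated with one concentration of compound for 48 hours. Values below 10 were considered active.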 Values without a mark were called inactive. Active and inactive are the calls of the source.
# Tested on: OVCAR-5 ovarian
# Test: NCI-60 one-dose screen, 48 h (100 = growth as untreated, 0 = no growth, -100 = all killed)
# Conditions: 10 µM unless noted
row,Structure (SMILES),growth
1,O=C1CN(Cc2ccc(C(=O)NO)cc2)C(=O)[C@@H](Cc2ccccc2)N1,101%
2,COc1ncc(-c2ccc3nccc(C#CCCCCC(=O)NO)c3c2)cc1NS(=O)(=O)c1ccc(F)cc1F,4.43% (active)
3,CCCCCN(CCCCC)CCCCCCCCN1CCCc2ccccc21,107%
4,CC1Cc2c(Cl)ncnc2N(C)c2ccc(O)cc21 (stereo not drawn),102%
5,FC(F)(F)c1ccc2c(c1)Sc1ccccc1N2,98.2%
6,Cc1ccc2c(n1)C(=O)C(Cl)=C(Nc1ccc(N3CCN(C)CC3)cc1)C2=O,-7.55% (active)
7,CCOc1cc(/C=N\NC(=O)N/N=C/c2ccc(O)c(OCC)c2)ccc1O,66.8%
8,C1=C[C@H]2O[C@@H]1c1ccc3[nH]ccc3c12,105%
9,CC1(C)CC[C@]2(C(=O)O)CC[C@]3(C)[C@H](CC[C@@H]4[C@@]5(C)CCC(=O)C(C)(C)[C@@H]5CC[C@]43C)[C@H]2[C@H]1OC(=O)C(F)(F)F,-53.1% [100 µM] (active)
10,[2H]C1([2H])CCN(C(=O)C2CC2)c2cc(NS(=O)(=O)c3ccc(-c4cccc(C(N)=O)c4)cc3)ccc21,60.6%
11,CCOC(=O)c1sc2nc(-c3cc(OC)c(OC)c(OC)c3)nc(N3CCOCC3)c2c1C,74%
12,O=C(CCN1CCCCC1)c1ccc(Cl)cc1,102%
13,O=C1CC(C(F)(F)F)Cc2nc3ccc(Br)cc3cc21 (stereo not drawn),87.2%
14,NC(=O)c1cccc(-c2ccc(S(=O)(=O)Nc3ccc4c(c3)N(C(=O)C3CC3)CCC4)cc2)c1,64.8%
15,CCOC(=O)CCC[P+](c1ccccc1)(c1ccccc1)c1ccccc1,95.1%
16,CC1(C)CC[C@]2(C(=O)O)CC[C@]3(C)C(=CC[C@@H]4[C@@]5(C)C/C(=C/c6cccnc6)[C@H](O)C(C)(C)[C@@H]5CC[C@]43C)[C@@H]2C1,-2.1% [100 µM] (active)
17,CCC(Br)(CC)C(=O)c1ccc(OCC(=O)O)c(Cl)c1Cl,106%
18,C#C[C@]1(O)CC[C@H]2[C@@H]3CC=C4c5nc(Nc6ccccc6[N+](=O)[O-])sc5CC[C@]4(C)[C@H]3CC[C@@]21C,70.4%
19,O=C(N/N=C\c1cc(Cl)ccc1O)N/N=C/c1cc(Cl)ccc1O,75.6%

row,Structure (SMILES),growth
1,C=C(C)[C@@H]1CC[C@]2(C(=O)NCCNCCNC(=O)OC(C)(C)C)CC[C@]3(C)[C@H](CC[C@@H]4[C@@]5(C)CCC(=O)C(C)(C)[C@@H]5CC[C@]43C)[C@@H]12,60.4% [100 µM]
2,Cc1cc(C)c(O)c(CNCCCNCc2cc(C)cc(C)c2O)c1,74.6%
3,O=C(Nc1ccc(C(=O)/C=C/c2ccc(N3CCOCC3)cc2)cc1)Nc1ccc([N+](=O)[O-])cc1,94.4%
4,C[C@H]1[C@H](C)CC[C@]2(C(=O)N3CCN(C)CC3)CC[C@]3(C)C(=CC[C@@H]4[C@@]5(C)C/C(=C/c6ccco6)C(=O)C(C)(C)[C@@H]5CC[C@]43C)[C@H]12,63.5% [100 µM]
5,Nc1nc(Cl)c2ncn(Cc3cc4c(cc3I)OCO4)c2n1,72.8%
6,CC1(C)OC2[C@@H](CNC(=O)NC(=O)NC(=O)CI)O[C@@H](n3cnc4c(NC(=O)Nc5ccccc5)ncnc43)[C@H]2O1 (stereo partly drawn),93%
7,Fc1cc2[nH]ncc2c2c3c(c(-c4cn[nH]c4C(F)(F)F)nc12)C1CCC3C1 (stereo not drawn),-7.74% (active)
8,CC1Cc2c(Cl)ncnc2N(C)c2ccccc21 (stereo not drawn),41.8%
9,C=C(C)[C@@H]1CC[C@]2(COCCCN)CC[C@]3(C)[C@H](CC[C@@H]4[C@@](C)(CCCNCCCN)[C@H](C(=C)C)CC[C@]43C)[C@@H]12,-63.6% [100 µM] (active)
10,CCCCCCSc1ncnc2nc[nH]c12,98.9%
11,C[C@@H]1C[C@H]2C(=O)O[C@@H](C)[C@H](NC(=O)[C@H](Cc3cc(F)cc(F)c3)NC(=O)Nc3ccc(C4CC4)cc3F)C(=O)N3CCC[C@H]3C(=O)N3CCCC[C@H]3C(=O)N[C@@H](C)C(=O)N2C1,-2.59% (active)
12,O=[N+]([O-])c1ccc(O)c(-c2nc3ccccc3s2)c1,112%
13,COc1cc2c(cc1OC(C)=O)C(=O)CCCC2,103%
14,COc1ccc(CC(C#N)c2ccc(Cl)cc2)cc1 (stereo not drawn),82.9%
15,COc1ccc(N(c2nc(-c3ccc([N+](=O)[O-])cc3)cs2)C(C)C)cc1,109%
16,C=C(C)[C@@H]1CC[C@]2(C)[C@H](CC[C@@H]3[C@@H]([C@@](C)(O)CCC=C(C)C)CC[C@]32C)[C@@]1(C)CCC(=O)O,3.52% [100 µM] (active)
17,CCOc1ccc(S(=O)(=O)Nc2ccc3c(c2)N(S(=O)(=O)CC)CCC3)cc1,94.6%
18,Cc1cnc(N)nc1OCCNC(=O)c1cccc(-c2ccc(S(=O)(=O)Nc3ccc4c(c3)N(C(=O)C3CC3)CCC4)cc2)c1,105%
19,Fc1cc2[nH]ncc2c2c3c(c(-c4cn[nH]c4)nc12)CCCC3,4.24% (active)
